PubChem BioAssay (EPA / NIEHS)
Active and inactive are the calls of the source. How the source made its calls: active means hit-call score of the fitted dose curve at least 0.9, where 1 is the maximum; inactive means score below 0.9.

Test: CCTE_Shafer_MEA_acute_burst_number: CCTE's Neural Acute Assay for Single-Electrode Bursts, Shafer Lab (AID 2284013)
Protocol: CCTE_Shafer_MEA_acute assay is conducted using Axion Biosystems 48 well microelectrode array (MEA) plates and Maestro recording system. Each well of the MEA plate contains a grid of 16 microelectrodes embedded in the culture surface. Electrically active cells, such as neurons, can be cultured over the electrodes, and electrical activity in these cells can be recorded extracellularly. The spontaneous firing of neurons is captured from each electrode on a microsecond timescale providing both temporally and spatially precise data. […] The CCTE_Shafer_MEA_acute assay uses primary cultures of rat cortical neurons. As these cultures mature over time, neural networks develop functional activity and form cohesive networks in which electrical activity can be highly coordinated. Baseline 40-minute recordings are made on days post-plating 13 or 15, followed by a secondary 40-minute recording after chemical exposure.CCTE_Shafer_MEA_acute_burst_number is a component of the CCTE_Shafer_MEA_acute assay. It measures the total number of single-electrode bursts (temporally-clustered groups of action potential firing) during a recording in a microelectrode array (MEA) using Axion Biosystems Maestro 768 channel amplifier with the AxIS adaptive spike detector. The recordings before and after chemical treatment are used to calculate a percent change in the burst number in each well.Data from the assay component CCTE_Shafer_MEA_acute_burst_number was analyzed into 1 assay endpoint. This assay endpoint, CCTE_Shafer_MEA_acute_burst_number, was analyzed in the negative analysis fitting direction relative to DMSO as the negative control and baseline of activity. Using a type of functional reporter, gain or loss-of-signal activity can be used to understand electrical activity.
Spontaneous activity in the cortical cultures was recorded using an Axion Biosystems Maestro 768 channel amplifier and Axion Integrated Studios (AxIS) v1.8 (or later) software. The amplifier recorded from all channels simultaneously (gain = 1200 x; sampling rate = 12.5 kHz/channel): raw signals were filtered with a Butterworth band-pass filter (300-5000 Hz), which filters out slower local field potentials leaving only fast potentials, i.e., "spikes", arising from extracellular currents associated with action potentials (Pine 2006; Wheeler and Nam 2011). On-line spike detection of filtered signals was conducted with the AxIS adaptive spike detector, using a threshold of 8x the root mean squared (rms) noise on each channel. Any electrodes with rms noise levels greater than 5 uV were grounded (e.g., no data were recorded). Once grounded, an electrode was grounded for the duration of the experiment. All recordings were conducted at 37 C. Wells were deemed usable if on the day of the exposure >/= 10 electrodes were active (defined as >/= 5 spikes/min). On DIV 13 or 15, a minimum of three wells from one cortical culture preparation were treated with each compound (0.03-40 uM). Prior to recording baseline activity, each mwMEA plate was placed in the Maestro at 37 C and allowed to sit for 20 min while firing rates stabilized. Baseline activity (40 min) was recorded before the addition of each compound. An additional 40 min of spontaneous activity was recorded in the presence of each compound. Changes in network parameters relative to baseline were assessed following compound treatment.

SMILES | outcome | AC50
CC(C)(C)c1ccccc1O | inactive | –
Clc1cccc(Cl)c1Cl | inactive | –
Oc1ccc(Cc2ccc(O)cc2)cc1 | – | 3 nM (active)
CN(C)C(=S)S | inactive | –
CC1(C)[C@H](C(=O)O[C@H](C#N)c2cccc(Oc3ccccc3)c2)[C@@H]1/C=C(\Cl)C(F)(F)F | inactive | –
Oc1cc(Cl)c(Cl)cc1Cl | inactive | –
O=C(Cc1ccccc1)OCCc1ccccc1 | inactive | –
Cc1cc(C(F)(C(F)(F)F)C(F)(F)F)ccc1NC(=O)c1cccc(I)c1C(=O)NC(C)(C)CS(C)(=O)=O | – | 1390 nM (active)
CS(=O)(=O)c1ccc(C(=O)C2C(=O)CCCC2=O)c(Cl)c1COCC(F)(F)F | inactive | –
CCCCCCCCCCCCc1cccc(S(=O)(=O)O)c1 | inactive | –
OCCCCO | inactive | –
CC(C)[C@@H](Nc1ccc(C(F)(F)F)cc1Cl)C(=O)OC(C#N)c1cccc(Oc2ccccc2)c1 (stereo not given in full) | inactive | –
CCCCOC(=O)COC(=O)c1ccccc1C(=O)OCCCC | – | 10.5 nM (active)
Cc1ccccc1OP(=O)(Oc1ccccc1C)Oc1ccccc1C | inactive | –
N#Cc1cccnc1 | inactive | –
